# From PubChem BioAssay (NCI)
# Where “and” joins values, the source holds several entries; their conditions need not be identical. Equal values may be shown once. Compounds without any hit were thinned out: in the full panel of roughly 83,000, 20% have a hit.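 Results are percent growth after 48 hours of single-concentration exposure. 100 means growth as in untreated cells, lower positive values show inhibition; negative values down to -100 show cell death.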 Unmarked numbers belong to inactive results. Calls of active or inactive are those of the source. How the source made its calls: active means growth percent below 10; inactive means the rest.
# Key:
# Assay in all cases: NCI-60 one-dose screen, 48 h (100 = growth as untreated, 0 = no growth, -100 = all killed)
# Conditions in all cases: 10 µM unless noted
# SR leukemia = test system: SR leukemia
# RPMI-8226 leukemia = test system: RPMI-8226 leukemia
# OVCAR-8 ovarian = test system: OVCAR-8 ovarian
# OVCAR-5 ovarian = test system: OVCAR-5 ovarian
# OVCAR-4 ovarian = test system: OVCAR-4 ovarian
# SK-OV-3 ovarian = test system: SK-OV-3 ovarian
# IGROV1 ovarian = test system: IGROV1 ovarian
# OVCAR-3 ovarian = test system: OVCAR-3 ovarian
# HS 578T breast = test system: HS 578T breast
# NCI/ADR-RES ovarian = test system: NCI/ADR-RES ovarian
# T-47D breast = test system: T-47D breast
# BT-549 breast = test system: BT-549 breast
# MDA-MB-435 melanoma = test system: MDA-MB-435 melanoma
# SW-620 colon = test system: SW-620 colon
# MCF7 breast = test system: MCF7 breast
# HCT-116 colon = test system: HCT-116 colon
# HCC-2998 colon = test system: HCC-2998 colon
# KM12 colon = test system: KM12 colon
SMILES,growth (SR leukemia),growth (RPMI-8226 leukemia),growth (OVCAR-8 ovarian),growth (OVCAR-5 ovarian),growth (OVCAR-4 ovarian),growth (SK-OV-3 ovarian),growth (IGROV1 ovarian),growth (OVCAR-3 ovarian),growth (HS 578T breast),growth (NCI/ADR-RES ovarian),growth (T-47D breast),growth (BT-549 breast),growth (MDA-MB-435 melanoma),growth (SW-620 colon),growth (MCF7 breast),growth (HCT-116 colon),growth (HCC-2998 colon),growth (KM12 colon)
OCc1ccccc1F,92.6%,106%,83.3%,76.9%,97.5%,87%,85.7%,132%,109%,75.7%,95.9%,82.4%,97.6%,58%,72.2%,58.2%,93.2%,107%
CC1(C)CC(=O)NC1=O,95.9%,108%,98.9%,94.8%,102%,104%,110%,103%,112%,103%,91.5%,104%,94.9%,107%,93.6%,96.5%,102%,102%
CCOC(=O)c1ccc(N2C(=O)C(Cl)(c3ccccc3)C2c2ccco2)cc1 (stereo unspecified),76.1%,43%,90.2%,98.2%,90.4%,104%,99.1%,78.8%,69.6%,91.3%,30.4%,76.5%,93.4%,77.6%,62.4%,54%,95.8%,83.5%
Cc1cc(Cl)nc(Nc2ccccc2)n1,97.7%,117%,102%,103%,100%,102%,100%,95.5%,99.6%,100%,90.4%,108%,98%,104%,–,93.1%,98.6%,97.8%
OCCSc1ccc(Cl)cc1,117% and 99.7%,122% and 84.6%,111% and 103%,105% and 91.1%,104% and 99.9%,112% and 86.9%,109% and 93.6%,124% and 110%,101%,108% and 102%,101% and 72.3%,111% and 94.7%,103% and 106%,104%,106% and 89.3%,110% and 94.4%,106% and 108%,117% and 102%
COCCCNC1=C(C#N)C(=O)NC(c2cccs2)S1 (stereo unspecified),113%,122%,113%,109%,93%,101%,119%,118%,112%,110%,89%,96%,95.9%,113%,89.6%,103%,108%,108%
CCC(C)NC(=O)c1ccccc1C (stereo unspecified),111%,105%,102%,79.6%,109%,97.5%,94.1%,110%,96.8%,92.7%,94.3%,99.4%,103%,92.4%,90.7%,98.3%,96.7%,101%
CS(=O)(=O)c1nsc(N)n1,98.8%,106%,104%,97.3%,103%,95.4%,101%,107%,103%,104%,95%,107%,107%,100%,99.8%,103%,98.4%,105%
O=C(O)c1c2c(nc3ccccc13)Cc1ccccc1-2,94.9% and 98%,97% and 84.1%,96.3% and 96.2%,109% and 88.1%,116% and 97.6%,99.7% and 102%,121% and 85.6%,102% and 95.6%,94.1% and 84.2%,107% and 95.7%,97.3% and 98.5%,103% and 88.1%,112% and 96.6%,99.3% and 90.1%,97.3% and 92%,95.6% and 104%,98.3% and 99.9%,97.8% and 98.9%
OCc1cccc(F)c1,71.1%,113%,85.3%,70.7%,113%,91.7%,79.6%,125%,124%,76.5%,94.6%,104%,98.6%,50%,62.1%,55.2%,99.4%,108%
Cc1c(O)nc(N)[nH]c1=O,125%,100%,101%,106%,118%,112%,118%,121%,101%,102%,114%,116%,103%,102%,99%,103%,92.8%,106%
CC(C)(C)OC(=O)c1ccc(NCc2cc(O)ccc2O)cc1,3.5% (active),1.66% (active),17.2%,106%,12.3%,44.6%,-14.3% (active),-83.8% (active),30.8%,23.1%,-67.5% (active),-17.6% (active),20%,18.9%,29.5%,36.2%,113%,8.14% (active)
CCCC(=O)OCC(COC(=O)CCC)OC(=O)CCC,105%,98.1%,101%,102%,97.6%,103%,105%,105%,98.6%,100%,85.3%,106%,106%,95.6%,93.9%,98.8%,95.3%,103%
O=[N+]([O-])c1ccc(NC2CCCCC2)nc1,98.1%,111% and 101%,118% and 101%,104% and 100%,109%,108%,116% and 104%,112% and 114%,100% and 101%,105% and 103%,102%,114% and 106%,102% and 112%,103% and 109%,110% and 102%,108% and 101%,105% and 96.3%,111% and 103%
